Source: PubChem BioAssay (NCI)
The panel holds about 79,000 compounds, 15% with a hit somewhere; the sample as a whole holds those more often. The source made the active and inactive calls. Rule as the data show it: active = growth inhibition above about 70%; inactive = the rest.

Columns and labels:
[1] = NCI Yeast Anticancer Drug Screen. Data for the rad52 strain (AID 147);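 also: 0% = growth of vehicle-treated control cultures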; details: S. cerevisiae rad52 mutant growth inhibition, stronger effect = higher value
How it was run: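 Vehicle-treated cultures served as the reference for growth inhibition of compound-exposed yeast bearing a DNA repair mutation.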

[2] = NCI Yeast Anticancer Drug Screen. Data for the wt1 strain (AID 149);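 also: 0% = growth of vehicle-treated wt1 cultures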; details: S. cerevisiae wt1 strain (SPY 50644) growth inhibition, stronger effect = higher value
How it was run: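 Measured: growth of wt1 yeast under compound versus vehicle treatment, reported as inhibition.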

[3] = NCI Yeast Anticancer Drug Screen. Data for the rad50EPP+ strain (AID 151);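 also: 0% = growth of vehicle-treated control cultures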; details: S. cerevisiae rad50 mutant strain, stronger effect = higher value
How it was run: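 In this screen, rad50EPP+ yeast were exposed to compounds. Growth inhibition was scored against vehicle-treated controls.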

[4] = NCI Yeast Anticancer Drug Screen. Data for the mgt1 strain (AID 153); details: S. cerevisiae mgt1 mutant growth inhibition, stronger effect = higher value
How it was run: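 mgt1 strain exposed; growth vs vehicle control recorded as inhibition.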

[5] = NCI Yeast Anticancer Drug Screen. Data for the rad50 strain (AID 155);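 also: 0% = growth of vehicle-only cultures of the same strain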; details: S. cerevisiae rad50 strain growth inhibition, stronger effect = higher value
How it was run: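 Growth of the mutant yeast was measured after compound exposure and referenced to vehicle-treated cultures.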

[6] = NCI Yeast Anticancer Drug Screen. Data for the mec2-1 strain (AID 157); details: S. cerevisiae mec2-1 strain, stronger effect = higher value
How it was run: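 Vehicle-treated cultures served as reference for growth inhibition of compound-exposed mec2-1 yeast.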

[7] = NCI Yeast Anticancer Drug Screen. Data for the rad14 strain (AID 159);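 also: 0% = growth of vehicle-treated control cultures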; details: S. cerevisiae rad14 strain growth inhibition, stronger effect = higher value
How it was run: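 Here, inhibition of yeast growth was measured after compound exposure, using a strain with a genetic defect in DNA damage repair and vehicle-treated cultures as the reference.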

[8] = NCI Yeast Anticancer Drug Screen. Data for the sgs1 mgt1 strain (AID 161);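 also: 0% = growth of cultures given vehicle only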; details: S. cerevisiae sgs1 mgt1 strain, stronger effect = higher value
How it was run: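 Test agents were incubated with a DNA-repair-mutant yeast strain. Growth was then read and compared against vehicle-treated controls.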

[9] = NCI Yeast Anticancer Drug Screen. Data for the CLN2oe strain (AID 163);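 also: 0% = growth of vehicle-only control cultures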; details: S. cerevisiae CLN2oe strain, stronger effect = higher value
How it was run: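 Inhibition relative to vehicle-treated yeast is reported. Cells: strain with genetic alteration in cell-cycle control, grown with compound.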

[10] = NCI Yeast Anticancer Drug Screen. Data for the cln2 rad14 strain (AID 165);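 also: 0% = growth equal to vehicle treated cultures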; details: S. cerevisiae cln2 rad14 strain, stronger effect = higher value
How it was run: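 Each compound was tested on cln2 rad14 yeast. Inhibition of growth was calculated against vehicle-exposed controls.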

[11] = NCI Yeast Anticancer Drug Screen. Data for the bub3 strain (AID 167); details: S. cerevisiae bub3 mutant strain, stronger effect = higher value
How it was run: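 Whole-cell yeast assay. The mutant strain was incubated with compounds, and growth inhibition was determined by comparison with vehicle-treated cells.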

[12] = NCI Yeast Anticancer Drug Screen. Data for the wt2 strain (AID 169);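 also: 0% = growth of vehicle-treated yeast cultures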; details: S. cerevisiae wt2 strain growth inhibition, stronger effect = higher value
How it was run: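 Inhibition of yeast growth was determined after compound treatment, normalised to controls receiving only vehicle.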

[13] = NCI Yeast Anticancer Drug Screen. Data for the mlh1 strain (AID 171);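 also: 0% = growth of vehicle-treated control cultures of the same strain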; details: S. cerevisiae mlh1 strain growth inhibition, stronger effect = higher value
How it was run: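 Vehicle-normalised growth inhibition of a repair- or checkpoint-altered yeast strain following compound treatment.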

[14] = NCI Yeast Anticancer Drug Screen. Data for the sgs1 strain (AID 173);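 also: 0% = growth of vehicle-only control cultures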; details: S. cerevisiae sgs1 mutant, stronger effect = higher value
How it was run: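 Screen format: yeast with repair or checkpoint alterations, compound exposure, growth read relative to vehicle.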

[15] = NCI Yeast Anticancer Drug Screen. Data for the mlh1 rad18 strain (AID 175); details: S. cerevisiae mlh1 rad18 strain growth inhibition, stronger effect = higher value
How it was run: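 Vehicle-treated cultures served as the reference for growth inhibition in a yeast strain carrying DNA damage repair alterations exposed to each compound.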

[16] = NCI Yeast Anticancer Drug Screen. Data for the rad18 strain (AID 177); details: S. cerevisiae rad18 mutant growth inhibition, stronger effect = higher value
How it was run: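 Test articles were incubated with altered yeast defective in DNA damage repair. Results are given as inhibition of growth versus vehicle.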

[17] = at 5.0 µM (retest, dose inferred, filed as 0.5)
[18] = at 50.0 µM (retest, dose inferred, filed as 5.0)

Measured: growth inhibition

CCC[CH2][Sn]([CH2]CCC)([CH2]CCC)/[C](=C/[Si](C)(C)c1ccccc1)c1ccc2c(c1)OCO2
active: [1]; at 11.0 µM 92% | [1]; at 33.0 µM 90% | [1]; at 100.0 µM 87% | [2]; at 11.0 µM 94% | [2]; at 33.0 µM 92% | [2]; at 100.0 µM 89% | [3]; at 100.0 µM 74% | [4]; at 11.0 µM 95% | [4]; at 33.0 µM 92% | [4]; at 100.0 µM 93% | [5]; at 3.7 µM 72% | [5]; at 11.0 µM 89% | [5]; at 33.0 µM 87% | [5]; at 50.0 µM 91.2% | [5]; at 100.0 µM 87% | [6]; at 11.0 µM 94% | [6]; at 33.0 µM 92% | [6]; at 50.0 µM 93.7% | [6]; at 100.0 µM 91% | [7]; at 11.0 µM 95% | [7]; at 33.0 µM 93% | [7]; at 100.0 µM 93% | [8]; [17] 75% | [8]; [18] 75% | [8]; at 50.0 µM 91.8% | [9]; at 11.0 µM 92% | [9]; at 33.0 µM 89% | [9]; at 100.0 µM 84% | [10]; at 50.0 µM 91.3% | [11]; at 11.0 µM 93% | [11]; at 33.0 µM 89% | [11]; at 50.0 µM 92% | [11]; at 100.0 µM 89% | [12]; at 11.0 µM 95% | [12]; at 33.0 µM 92% | [12]; at 100.0 µM 93% | [13]; at 11.0 µM 93% | [13]; at 33.0 µM 92% | [13]; at 100.0 µM 91% | [14]; at 11.0 µM 94% | [14]; at 33.0 µM 90% | [14]; at 100.0 µM 90% | [15]; at 50.0 µM 89% | [16]; at 3.7 µM 82% | [16]; at 11.0 µM 92% | [16]; at 33.0 µM 86% | [16]; at 100.0 µM 88%
inactive: [1]; at 1.2 µM 11% | [1]; at 3.7 µM 48% | [2]; at 1.2 µM 3% | [2]; at 3.7 µM 15% | [3]; at 1.2 µM 6% | [3]; at 3.7 µM 17% | [3]; at 11.0 µM 33% | [3]; at 33.0 µM 66% | [4]; at 1.2 µM 0% | [4]; at 3.7 µM 26% | [5]; at 1.2 µM 13% | [5]; [17] 67% | [5]; [18] 67% | [6]; at 1.2 µM -1% | [6]; at 3.7 µM 17% | [6]; [17] 27% | [6]; [18] 27% | [7]; at 1.2 µM 1% | [7]; at 3.7 µM 24% | [9]; at 1.2 µM -5% | [9]; at 3.7 µM 4% | [10]; [17] 7% | [10]; [18] 7% | [11]; at 1.2 µM -2% | [11]; at 3.7 µM 10% | [11]; [17] 14% | [11]; [18] 14% | [12]; at 1.2 µM 0% | [12]; at 3.7 µM 35% | [13]; at 1.2 µM 7% | [13]; at 3.7 µM 47% | [14]; at 1.2 µM 1% | [14]; at 3.7 µM 44% | [15]; [17] 44% | [15]; [18] 44% | [16]; at 1.2 µM 25%

Cc1c2cc[n+](CCO)cc2c(C)c2c1[nH]c1ccc(O)cc12
inactive: [1]; at 1.2 µM 25% | [1]; at 3.7 µM 53% | [2]; at 1.2 µM 8% | [2]; at 3.7 µM 12% | [2]; at 11.0 µM 1% | [2]; at 33.0 µM 11% | [2]; at 100.0 µM 13% | [3]; at 1.2 µM 25% | [3]; at 3.7 µM 57% | [3]; at 11.0 µM 59% | [3]; at 33.0 µM 68% | [4]; at 1.2 µM 22% | [4]; at 3.7 µM 26% | [4]; at 11.0 µM 28% | [4]; at 33.0 µM 35% | [4]; at 100.0 µM 45% | [5]; at 1.2 µM 35% | [5]; at 3.7 µM 68% | [5]; [17] 47% | [6]; at 1.2 µM 22% | [6]; at 3.7 µM 28% | [6]; [17] 15% | [6]; at 11.0 µM 30% | [6]; at 33.0 µM 48% | [6]; [18] 36% | [6]; at 50.0 µM 36.7% | [6]; at 100.0 µM 52% | [7]; at 1.2 µM 4% | [7]; at 3.7 µM 9% | [7]; at 11.0 µM 3% | [7]; at 33.0 µM 19% | [7]; at 100.0 µM 29% | [8]; [17] 12% | [8]; [18] 35% | [8]; at 50.0 µM -1.6% | [9]; at 1.2 µM -11% | [9]; at 3.7 µM -32% | [9]; at 11.0 µM -17% | [9]; at 33.0 µM -9% | [9]; at 100.0 µM 3% | [10]; [17] 13% | [10]; [18] 15% | [10]; at 50.0 µM 7.55% | [11]; at 1.2 µM 6% | [11]; at 3.7 µM 9% | [11]; [17] 7% | [11]; at 11.0 µM 10% | [11]; at 33.0 µM 24% | [11]; [18] 33% | [11]; at 50.0 µM 1.35% | [11]; at 100.0 µM 28% | [12]; at 1.2 µM -8% | [12]; at 3.7 µM -6% | [12]; at 11.0 µM -4% | [12]; at 33.0 µM -9% | [12]; at 100.0 µM -10% | [13]; at 1.2 µM 25% | [13]; at 3.7 µM 32% | [13]; at 11.0 µM 41% | [13]; at 33.0 µM 42% | [13]; at 100.0 µM 47% | [14]; at 1.2 µM 18% | [14]; at 3.7 µM 19% | [14]; at 11.0 µM 17% | [14]; at 33.0 µM 25% | [14]; at 100.0 µM 42% | [15]; [17] 13% | [15]; [18] 36% | [16]; at 1.2 µM 20% | [16]; at 3.7 µM 20% | [16]; at 11.0 µM 19% | [16]; at 33.0 µM 40% | [16]; at 100.0 µM 49%
active: [1]; at 11.0 µM 80% | [1]; at 33.0 µM 91% | [1]; at 100.0 µM 91% | [3]; at 100.0 µM 83% | [5]; at 11.0 µM 89% | [5]; at 33.0 µM 94% | [5]; [18] 93% | [5]; at 50.0 µM 80.5% | [5]; at 100.0 µM 95% | [15]; at 50.0 µM 72.6%
